Laboratory results as given in PubChem BioAssay.
Calls of active or inactive are those of the source.

Columns and labels:
[1] = test system: Human papillomavirus type 1a protein E7 (residues 44-93); test: small molecules binding HPV E7 44-93 – biochemical, small-molecule microarray, residues 44-93, 635 nm fluorescence, primary screen (AID 1108); conditions: fluorescence 635 nm, higher = more signal;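 further: E7 fragment applied at 1 µg/mL in TBST for 1 h at 4 C; score combines spot fluorescence with its signal to noise ratio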
[2] = hepatitis C replication reporter changes, two-sided – Huh7 cells, luciferase reporter, HCV replication inhibitor project, primary screen (AID 1109); conditions: Huh7 HCV replicon luciferase reporter, 48 h; higher = more signal;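 further: huh7 hepatoma cells harbouring a luciferase neomycin HCV replicon reporter; luciferase luminescence as measure of HCV replicon replication; test concentration not given here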
[3] = target: Left-right determination factor 2 (Homo sapiens) (UniProt O00292); test: small molecules binding LEFTY2 protein – biochemical, small-molecule microarray, 635 nm fluorescence scan, primary screen (AID 1110); conditions: higher = more signal
[4] = target: Calmodulin-1 (Homo sapiens) (UniProt P0DP23); test: small molecules binding calmodulin-1 with EGTA – biochemical, small-molecule microarray, Cy5-labelled CALM1, profiling panel (AID 1111); conditions: Cy5-CALM1 binding fluorescence, higher = more signal;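 further: labelled calmodulin applied in Tris saline Tween buffer holding calcium plus EGTA and DTT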
[5] = target: Calmodulin-1 (Homo sapiens) (UniProt P0DP23); test: small molecules binding Ca-loaded calmodulin-1 – biochemical, small-molecule microarray, Cy5-labelled CALM1, plus calcium, artefact control for SMM control-protein annotation, profiling panel (AID 1112); conditions: Cy5-CALM1 binding fluorescence, higher = more signal;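 further: score merges spot fluorescence with signal to noise from triplicate slides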
[6] = probe aWnt5a binding to arrayed compounds – biochemical, biotinylated probe, 635/667 nm fluorescence, primary screen (AID 1113); conditions: small-molecule microarray, higher = more signal;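 further: score merges 667 nm fluorescence intensity with signal-to-noise per printed feature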
[7] = probe aShh binding to arrayed compounds – biochemical, biotinylated probe, 635/667 nm fluorescence, primary screen (AID 1114); conditions: small-molecule microarray, higher = more signal;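 further: probe is biotin-labelled aShh protein from a stem cell growth factor screen; measures binding of labelled protein to compounds printed on the slide; score merges feature fluorescence at 667 nm with signal-to-noise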
[8] = probe aNog binding to arrayed compounds – biochemical, biotinylated probe, 635/667 nm fluorescence, primary screen (AID 1115); conditions: small-molecule microarray, higher = more signal;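 further: probe is biotinylated aNog protein used at 0.15 µg/mL for 1 h at 4 C; z-score combines 667 nm fluorescence of each spot with its signal to noise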
[9] = target: Torsin-1A-interacting protein 1 (Homo sapiens) (UniProt Q5JTV8); test: compound microarray binding of lysate hLAP1 – cell lysate, small-molecule microarray, COS7 lysate, 635/667 nm fluorescence, primary screen (AID 1116); conditions: 635 nm fluorescence, higher = more signal
[10] = target: Alpha-bungarotoxin (Bungarus multicinctus) (UniProt P60615); test: compounds binding labelled alpha-BTX control protein – biochemical, small-molecule microarray, Alexa647 label, 635/667 nm fluorescence, artefact control for SMM control protein annotation, profiling panel (AID 1117); conditions: alpha-BTX-A647 binding fluorescence, higher = more signal
Albumin (Bos taurus) = Albumin (Bos taurus) (UniProt P02769); test: compounds binding labelled BSA control protein – biochemical, small-molecule microarray, Alexa647 label, 635/667 nm fluorescence, artefact control for SMM control protein annotation, profiling panel (AID 1118); conditions: BSA-A647 binding, fluorescence 635 nm, higher = more signal;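 further: score merges 667 nm emission intensity and signal-to-noise per printed compound spot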
[11] = probe aXIP binding to arrayed compounds – biochemical, NeuroSMM set, 635/667 nm fluorescence, primary screen (AID 1119); conditions: small-molecule microarray, higher = more signal, called active from +8 up or from −8 down;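 further: probe is the protein aXip251-270 applied at 1 µg/mL to compound-printed slides; binding of probe to printed compounds measured as 667 nm fluorescence plus signal to noise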
[12] = probe aNOTCH3 binding on compound microarray – biochemical, small-molecule microarray, 635/667 nm fluorescence, primary screen (AID 1120); conditions: higher = more signal;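 further: probe is a biotin-tagged antibody raised against NOTCH3 rather than NOTCH3 protein; score merges spot fluorescence near 667 nm with spot signal to noise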
[13] = probe aNOTCH2 binding on compound microarray – biochemical, small-molecule microarray, 635/667 nm fluorescence, primary screen (AID 1121); conditions: higher = more signal;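 further: score merges feature fluorescence read at 667 nm with its signal to noise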
[14] = target: Carbonic anhydrase 2 (Homo sapiens) (UniProt P00918); test: compounds binding carbonic anhydrase 2 – biochemical, small-molecule microarray, Alexa647-labelled CAII, profiling panel (AID 1122); conditions: CAII-A647 binding fluorescence, higher = more signal
[15] = COS7 lysate on small-molecule microarray, probe aHis, 635 nm (AID 1123); conditions: COS7 cell lysate, fluorescence, higher = more signal;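 further: z-score combines 667nm fluorescence intensity with signal-to-noise per printed compound spot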
[16] = probe aLAP1 signal on lysate-treated microarray – cell lysate, small-molecule microarray, COS7 lysate, primary screen (AID 1124); conditions: probe aLAP1, fluorescence, higher = more signal;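 further: lysate comes from COS7 cells expressing LAP1 and is applied at 0.3 µg/mL; score merges spot fluorescence near 667 nm with signal-to-noise over triplicate slides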
Sam68 (KHDRBS1) = test: compounds binding KHDRBS1 protein – biochemical, small-molecule microarray, 635 nm fluorescence, primary screen (AID 1125); conditions: higher = more signal;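 further: score merges 667 nm channel intensity with signal to noise over triplicate slides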
[17] = test system: Chordin-like protein 2 (CHRDL2); test: compounds binding chordin-like 2 – biochemical, small-molecule microarray, 635 nm fluorescence, primary screen (AID 1126); conditions: fluorescence 635 nm, higher = more signal;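 further: printed compound slides probed with Chrdl2 protein at 4 µg/mL for 1 h at 4 C; score merges 667 nm emission intensity with signal to noise over three replicate slides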
[18] = target: Concanavalin-A (Canavalia ensiformis) (UniProt P02866); test: compounds binding concanavalin A lectin – biochemical, small-molecule microarray, Alexa647 label, 635 nm, artefact control for SMM control protein annotation, primary screen (AID 1127); conditions: ConA-A647 binding fluorescence, higher = more signal;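 further: z combines 667 nm emission intensity with signal-to-noise across three replicate slides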
Sequence of Concanavalin-A (Canavalia ensiformis) (P02866 whole entry, looked up): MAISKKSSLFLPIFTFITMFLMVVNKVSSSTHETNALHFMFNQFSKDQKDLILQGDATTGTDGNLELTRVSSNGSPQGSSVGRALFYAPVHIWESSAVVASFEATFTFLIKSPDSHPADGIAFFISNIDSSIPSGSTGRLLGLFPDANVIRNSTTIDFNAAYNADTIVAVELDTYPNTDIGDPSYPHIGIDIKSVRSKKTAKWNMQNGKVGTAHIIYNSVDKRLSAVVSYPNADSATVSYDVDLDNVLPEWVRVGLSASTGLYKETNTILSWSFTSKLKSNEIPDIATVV

Sequence of Alpha-bungarotoxin (Bungarus multicinctus) (P60615 whole entry, looked up): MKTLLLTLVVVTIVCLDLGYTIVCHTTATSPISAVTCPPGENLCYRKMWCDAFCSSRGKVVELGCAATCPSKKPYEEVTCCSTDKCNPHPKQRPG
Sequence of Left-right determination factor 2 (Homo sapiens) (O00292 whole entry, looked up): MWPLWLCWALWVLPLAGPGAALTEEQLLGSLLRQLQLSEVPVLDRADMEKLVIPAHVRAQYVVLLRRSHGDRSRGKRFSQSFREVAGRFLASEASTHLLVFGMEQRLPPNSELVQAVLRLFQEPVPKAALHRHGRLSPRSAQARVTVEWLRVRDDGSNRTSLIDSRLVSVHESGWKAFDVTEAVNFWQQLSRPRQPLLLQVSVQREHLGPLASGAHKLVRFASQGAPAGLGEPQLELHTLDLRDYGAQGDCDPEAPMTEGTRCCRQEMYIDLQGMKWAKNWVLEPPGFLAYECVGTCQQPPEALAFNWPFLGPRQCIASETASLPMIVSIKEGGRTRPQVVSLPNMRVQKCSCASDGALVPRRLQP
Sequence of Albumin (Bos taurus) (P02769 whole entry, looked up): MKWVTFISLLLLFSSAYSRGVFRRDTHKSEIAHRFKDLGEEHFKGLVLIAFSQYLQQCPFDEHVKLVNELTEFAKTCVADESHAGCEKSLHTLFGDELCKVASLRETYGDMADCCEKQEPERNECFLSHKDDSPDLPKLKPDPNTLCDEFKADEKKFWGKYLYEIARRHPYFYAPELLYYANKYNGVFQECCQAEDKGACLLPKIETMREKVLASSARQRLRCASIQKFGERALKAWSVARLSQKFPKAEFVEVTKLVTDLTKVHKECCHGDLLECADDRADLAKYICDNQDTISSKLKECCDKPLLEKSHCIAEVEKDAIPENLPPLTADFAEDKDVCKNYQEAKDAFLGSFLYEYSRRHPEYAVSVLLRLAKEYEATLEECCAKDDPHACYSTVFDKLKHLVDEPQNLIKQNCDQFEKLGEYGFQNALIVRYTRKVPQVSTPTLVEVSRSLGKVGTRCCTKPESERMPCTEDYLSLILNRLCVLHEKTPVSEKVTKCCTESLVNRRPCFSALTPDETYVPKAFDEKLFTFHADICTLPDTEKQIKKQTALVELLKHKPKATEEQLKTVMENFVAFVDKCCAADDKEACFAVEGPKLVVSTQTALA
Sequence of Torsin-1A-interacting protein 1 (Homo sapiens) (Q5JTV8 whole entry, looked up): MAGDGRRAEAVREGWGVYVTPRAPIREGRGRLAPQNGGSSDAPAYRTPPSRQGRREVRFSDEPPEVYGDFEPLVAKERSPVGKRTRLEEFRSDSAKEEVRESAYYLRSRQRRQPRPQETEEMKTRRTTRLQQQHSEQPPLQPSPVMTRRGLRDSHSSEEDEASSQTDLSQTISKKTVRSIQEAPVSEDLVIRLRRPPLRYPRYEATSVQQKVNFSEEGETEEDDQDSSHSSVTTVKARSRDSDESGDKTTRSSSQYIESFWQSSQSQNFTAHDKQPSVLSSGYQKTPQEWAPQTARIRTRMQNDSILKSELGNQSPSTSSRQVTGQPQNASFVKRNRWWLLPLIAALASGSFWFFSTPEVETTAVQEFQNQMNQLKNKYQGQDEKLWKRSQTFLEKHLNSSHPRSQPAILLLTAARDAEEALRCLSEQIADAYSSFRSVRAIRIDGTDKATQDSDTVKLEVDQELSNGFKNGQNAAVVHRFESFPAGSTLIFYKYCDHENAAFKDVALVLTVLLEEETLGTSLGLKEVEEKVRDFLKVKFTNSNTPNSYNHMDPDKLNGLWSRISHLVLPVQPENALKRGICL

| SMILES | composite z-score [1] | z-score [2] | composite z-score [3] | composite z-score [4] | composite z-score [5] | composite z-score [6] | composite z-score [7] | composite z-score [8] | composite z-score [9] | composite z-score [10] | composite z-score (Albumin (Bos taurus)) | composite Z-score [11] | composite z-score [12] | composite z-score [13] | composite z-score [14] | composite z-score [15] | composite z-score [16] | composite z-score (Sam68 (KHDRBS1)) | composite z-score [17] | composite z-score [18] |
| --- | --- | --- | --- | --- | --- | --- | --- | --- | --- | --- | --- | --- | --- | --- | --- | --- | --- | --- | --- | --- |
| C=C(CCCC)C(=O)CC[C@@H](OC(=O)c1cccnc1)c1ccc(OCCO)cc1 | 0.849 | -2.35 | 0.249 | -0.588 | -0.684 | -0.0161 | -0.243 | -0.374 | 0.903 | 0.172 | -0.409 | 0.97 (inactive) | -0.0144 | -0.0357 | 0.718 | 0.719 | 0.488 | 0.947 | 0.894 | 0.239 |
| NC(=O)[C@H]1[C@@H]2C(=O)O[C@@H](c3ccccc3)[C@@H](c3ccccc3)N2[C@@H](c2ccc(O)cc2)[C@]12C(=O)Nc1ccc(C#CC3=CCCCC3)cc12 | 1.42 | -1.49 | -0.443 | 0.0791 | -0.413 | -0.0792 | -0.279 | -0.185 | 0.731 | 1.02 | 0.396 | 0.224 (inactive) | -0.0273 | -0.156 | 0.293 | 2.13 | 0.249 | 0.662 | -0.758 | 0.565 |
| C=CCC(OC(C)=O)[C@@H]1[C@@H](N(Cc2ccc(-c3cccc(C(F)(F)F)c3)o2)C(=O)c2ccc(C)cc2)c2cc(OCCCO)ccc2N1C(=O)Cc1ccc(OC)cc1 (stereo not given in full) | -0.918 | -0.466 | -0.115 | -0.697 | -1.06 | 0.0327 | -0.439 | -0.565 | 0.163 | -0.056 | -0.356 | 0.899 (inactive) | -0.0311 | -0.194 | -0.26 | -0.333 | -0.27 | -0.367 | 0.186 | 0.0203 |
| O=C1OCC=C[C@H]2OC34C=CCN(c5ccc6ccccc6c5)C(=O)[C@H]3N(CCCCCO)C(=O)[C@@H]4[C@@H]12 (stereo not given in full) | 0.203 | -0.078 | -2.05 | -0.402 | 0.239 | -0.098 | 0.151 | 0.244 | 1.35 | -0.0602 | 0.712 | -0.834 (inactive) | -0.292 | -0.0176 | 0.309 | 1.25 | -0.148 | -0.702 | -1.27 | -0.388 |
| CC(=O)N1CC(C(O)C2C=CC3C(=O)NC(=O)C3N2Nc2ccc(Cl)cc2Cl)c2ccccc21 (stereo not given) | 0.759 | -0.819 | -0.138 | 1.18 | 0.789 | 0.0437 | 0.806 | 1.5 | 0.033 | 0.869 | 0.892 | 0.0413 (inactive) | -0.0077 | 0.108 | 0.693 | 2.36 | -0.0203 | 0.99 | 0.237 | 0.732 |
| [N-]=[N+]=NCc1ccccc1[C@H]1OC(c2ccc(OCCCO)cc2)=N[C@@]1(Cc1ccccc1)C(=O)NCCN1CCOCC1 | -0.442 | -1.62 | 0.293 | 0.572 | -0.138 | 0.0711 | 0.0088 | 1.97 | 1.28 | 1.78 | 0.985 | 0.0851 (inactive) | 0.576 | -0.0531 | 0.696 | 2.61 | 0.961 | 1.3 | 0.104 | 1.12 |
| CC(C)C[C@@H]1NC(=O)[C@@H]2C[C@H](C(=O)NCCCCCC[N+](C)(C)C)[C@H](c3cccc(OCCO)c3)N2C1=O | 1.31 | -0.926 | -0.184 | -0.105 | -0.744 | -0.156 | -0.0234 | -0.249 | 0.369 | 0.446 | -0.391 | 0.0931 (inactive) | -0.0311 | -0.128 | 0.511 | 2.37 | 0.241 | 0.584 | 0.562 | 0.644 |
| COC(=O)[C@@]1(Cc2ccc(OC)cc2)[C@H]2c3cc(C(=O)N4CCCC4)n(Cc4ccc(S(C)(=O)=O)cc4)c3C[C@H]2CN1C(=O)c1ccccc1 | 0.918 | -0.887 | -0.0914 | 2.06 | 0.955 | 0.108 | 0.883 | -0.121 | 1.05 | 0.448 | 1.03 | 0.602 (inactive) | 0.264 | 0.36 | 0.583 | 2.22 | -0.272 | 0.838 | -0.737 | 0.417 |
| O=C1C2C=CC(C(O)c3ccc(I)cc3)N(Nc3ccccc3)C2C(=O)N1c1ccccc1 (stereo not given) | 0.898 | 0.0376 | 0.0988 | 2.51 | 1.2 | -0.0399 | 0.184 | 1.4 | 1.83 | 1.71 | 0.778 | 0.284 (inactive) | 0.273 | 0.11 | 0.738 | 2.87 | 0.635 | 1.34 | -0.409 | 1.16 |
| C[C@]1(C(=O)O)c2ccccc2C(=O)N(Cc2ccc(OC(F)(F)F)cc2)[C@H]1c1ccc(CO)cc1 | -0.829 | -0.102 | -0.618 | 1.03 | 0.714 | -0.129 | 0.147 | 0.265 | 0.703 | 1.56 | 0.12 | 0.219 (inactive) | -0.104 | 0.109 | 0.73 | 1.61 | 0.902 | -0.0536 | -0.758 | -0.783 |
| COc1ccc(CCNC(=O)[C@@]2(Cc3ccccc3I)c3ccccc3C(=O)N(Cc3ccccc3Cl)[C@H]2c2ccc(CO)cc2)cc1 | -0.542 | -2.44 | -0.818 | 0.331 | 0.354 | 0.0718 | 0.235 | 0.371 | 0.589 | -0.0759 | -0.41 | 1.24 (inactive) | 0.385 | 0.111 | 0.731 | 1.34 | 0.529 | 0.576 | -0.311 | 0.555 |
